About 83,000 compounds went through this panel and 20% of them were active in at least one assay; those are over-represented in the sample as a whole.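 Single-dose data. Exposure time 48 hours. Values below 10 considered active.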 Values without a mark were called inactive. The source made the active and inactive calls.

The assay relates to A549/ATCC NSCLC. The assay is described as follows: NCI-60 one-dose screen, 48 h (100 = growth as untreated, 0 = no growth, -100 = all killed). To be noted: 10 µM unless noted. As for the experimental part:
Growth inhibition of the A549/ATCC human Non-Small Cell Lung tumor cell line is measured as a screen for anti-cancer activity. Cells are grown in 96 well plates and exposed to the test compound for 48 hours. Compounds are tested at a single concentration, which is 10^-5 M for most compounds. The reported endpoint is percent growth (GI% or GIPRCNT), where numbers from 0 - 100% represent growth inhibition, and numbers from -100% - 0 represent cell death. For example, a value of 40 represents 60% growth inhibition. A value of 0 means no net growth occurred over the course of the experiment. A value of -40 indicates 40% of cells at the beginning of the experiment died by the end of the experiment. A value of -100 means all cells are dead at the end of the experiment.
NCI-60 Human Tumor Cell Lines Screen was performed using the standard one-dose NCI protocol, which is described in more detail at https://dtp.cancer.gov/discovery_development/nci-60/default.htm.
Compounds with GIPRCNT values below 10 were considered active. Activity score was based on GIPRCNT using the following formula: […]
Score is 0 for GIPRCNT values of 100 or above, 50 for GIPRCNT values of 0, and 100 for GIPRCNT values of -100.
As to `CNC(=O)c1ccccc1Sc1ccc2c(/C=C/c3ccccn3)n[nH]c2c1`, the growth is 28.6%.

For `Nc1c(C(=O)Nc2cccc(Cl)c2)sc2ncc(Br)cc12`, the growth is 34.6%.

For the compound `OC(c1cc2c(Cl)cc(Cl)cc2c2cc(C(F)(F)F)ccc12)C1CCCCN1` (stereo not given), the growth is -80.9% (active).

Turning to `ClCc1cccc(CSc2ncnc3c2ncn3Cc2cccc(CCl)c2)c1`, the growth is 88.7%.

As for `CCOC(=O)C(=CNc1ccccc1Cl)C(=O)OCC`, the growth is 85.6%.

For `CCN(CC)Cc1cc(Nc2nc(NC3CCC(N(C)C)CC3)c3ccccc3n2)ccc1OC` (stereo not given), the growth is 67.8%.

`Nc1ncnc2c1N=C(c1ccc(F)cc1)CC(c1sc(Cl)nc1Cl)N2` (stereo not given): the growth was 92.4%.

With `CN1CCN(Cc2ccc(NC(=O)c3cncc(C#Cc4cnc5cccnn45)c3)cc2C(F)(F)F)CC1`, the growth was 4.87% (active).

With `CN(C)c1ccc(Nc2c3ccccc3nc3ccccc23)cc1`, the growth is 14.2%.

`CC(C)COC(=O)NC(C)(C)C`: the growth is 101%.

For the compound `CC(C)=CCC[C@H](C)c1ccc(C)c2c1OCN(CCO)C2`, the growth was 82.4%.

Regarding `CCc1ccc(Nc2cc(C)c3ccc(O)cc3n2)cc1`, the growth was 85%.

As to `CC(C)CC(NC(=O)C(CCCN=C(N)N)NC(=O)OCc1ccccc1)C(=O)NC(CNC(=O)/C=C/c1ccccc1)C(C)C` (stereo not given), the growth was 108%.

With `O=C(O)/C=C(\c1nc2ccc([N+](=O)[O-])cc2[nH]1)c1cc(Cl)ccc1O`, the growth was 27%.

With `Oc1ccc(Cl)cc1-c1cc(-c2ccccc2Cl)[nH]n1`, the growth is 53.1%.

Consider `C/C(=N\NC(=S)Nc1ccccc1)c1ccccn1`, for which the growth was 45.7%.

As for `O=c1cc(-c2ccc3c(c2)OCCO3)oc2cc(Cl)ccc12`, the growth is 11.2%.

Regarding `O=C(Oc1c(Cl)c(Cl)c(Cl)c(Cl)c1Cl)C1CCCN1C(=O)OCc1ccccc1` (stereo not given), the growth is 17.2%.

`CCN(CC)CCCC(C)Nc1cnc(C(=O)Nc2cccc3ccc(OC)nc23)cn1` (stereo not given): the growth is 81.2%.

Consider `Cn1nc(C(F)(F)F)cc1-c1cc(Cl)c(OCc2ccc(Cl)cc2)c(-c2ccc(Cl)c(C(F)(F)F)c2)c1O`, for which the growth is 13.2%.

As to `Cc1ccc(NC(=O)Cn2nncc2CN2C(=O)CSC2=O)cc1C`, the growth was 102%.

Regarding `Oc1[nH]c2ccc(Cl)cc2c1/C=c1/ccc2c(c1)N=C(c1ccc(F)cc1)N=2`, the growth is 71.4%.

Consider `Cc1cc(C)cc(CCCCCCCCCCCCCCCCCC(=O)O)c1`, for which the growth was 96.6%.

Take `Cc1n(Cc2ccc3ccccc3n2)cc[n+]1Cc1ccc2ccccc2n1`: the growth was 88.6%.

Regarding `C/C(=C\C(=N\N=C(N)N)c1ccc(Cl)cc1)c1ccc(Cl)cc1`, the growth is -81.3% (active).

As to `CCN(C)CCCOc1ccc(/C(=C(\C)Cc2cccc(OC)c2)c2ccc(OC(C)=O)cc2)cc1`, the growth is 104%.

Consider `Cc1ccc(NC(=O)c2nc(S(C)(=O)=O)oc2-c2ccc(F)cc2)cc1Nc1ccc2ncn(C)c(=O)c2c1`, for which the growth is 102%.

Take `COc1ccc(C(=O)C(C#N)c2cc(OC)c(OC)c(OC)c2)cc1` (stereo not given): the growth was 98.1%.

For the compound `COc1c(C(=O)/C=C/c2ccc(C)o2)c(O)cc2occc12`, the growth is 58.8%.

Consider `COc1ccc(C(=O)c2cc(C)c(OC)c(C)c2)cc1OC(=O)CCl`, for which the growth was 14.6%.

Consider `Cc1cc(C)c(C#N)c(SCC(=O)c2sc3c(C#N)c(C)cc(C)[n+]3c2[O-])n1`, for which the growth was 19.9%.

On to `COC(=O)c1ccc(NC(N)=NCCC(C)(C)c2ccc(C(F)(F)F)cc2)nc1`, for which the growth is 54.2%.

Regarding `COc1cc(Nc2ccnc3ccc(Br)cc23)cc(OC)c1OC`, the growth was 37.5%.

With `COc1ccc2cc(-c3nc(C)c(C(C)=O)c(-c4ccc(C)cc4)n3)ccc2c1`, the growth is 92.4%.

`COc1ccc(-c2nsc3c2NC(=O)CC3c2ccc3c(c2)OCO3)cc1` (stereo not given): the growth is 26.6%.

On to `COc1cc(C2Nc3ccccc3S2)cc(CN2CCOCC2)c1O` (stereo not given), for which the growth is 73.6%.

On to `NC(N)=N/N=C\c1cccc(OCc2ccccc2)c1`, for which the growth is 87.9%.

`CCN(CC)CCCC(C)N/C(c1cccc(OC)c1)=c1\c(=O)[nH]n(-c2c3ccccc3nc3ccccc23)c(=O)\c1=C(/NC(C)CCCN(CC)CC)c1cccc(OC)c1` (stereo not given): the growth was -59.2% (active).

Regarding `CCOC(=O)c1ccccc1SC(C[N+](=O)[O-])c1ccccc1` (stereo not given), the growth was 78.7%.

For `Oc1c(-c2cc(C(F)(F)F)[nH]n2)cc(Cl)c(OCc2ccc(Cl)cc2)c1-c1ccc(Cl)c(C(F)(F)F)c1`, the growth was 11.6%.

The values are drawn from PubChem BioAssay (NCI).
